PubChem BioAssay AID1159580 (chemical genetic matrix, 2015)
The whole screen tested about 5,500 compounds, of which about 2,000 (36%) were called active. Not shown: some 18% with an inconclusive outcome. Rule as the data show it: active = normalized growth mostly below about 0.91 (no sharp cut-off); inconclusive = no clear call, values can overlap the other calls; inactive = mostly above about 0.92. The list shows a part of the results.

Experiment: chemical genetic growth profiling, strain panel (AID 1159580);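 also: tested at 20 µM; growth read once vehicle control cultures reached saturation at 30 °C; 1 = growth at the plate median or of vehicle wells; lower values mean less growth of the strain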
Conditions: growth OD

Measured: normalized growth

CN[C@H](CC(=O)O)C(=O)O
inactive: S. cerevisiae deletion strains, locus YJR066W, strain TOR1, active compounds read low 0.949 | S. cerevisiae deletion strains, locus YJR075W, strain HOC1, active compounds read low 0.988 | S. cerevisiae deletion strains, locus YKL009W, strain mrt4, active compounds read low 0.938 | S. cerevisiae deletion strains, locus YKL068W, active compounds read low 1.01 | S. cerevisiae deletion strains, locus YKL085W, strain MDH1 (second series), active compounds read low 1.01 | S. cerevisiae deletion strains, locus YKL085W, strain MDH1, active compounds read low 1.01 | S. cerevisiae deletion strains, locus YKL160W, strain elf1, active compounds read low 1.02 | S. cerevisiae deletion strains, locus YKL190W, strain CNB1, active compounds read low 0.999 | S. cerevisiae deletion strains, locus YKR001C, strain vps1, active compounds read low 0.989 | S. cerevisiae deletion strains, locus YKR026C, strain gcn3, active compounds read low 1.02 | S. cerevisiae deletion strains, locus YKR091W, strain srl3, active compounds read low 1.02 | S. cerevisiae deletion strains, locus YLL001W, strain dnm1, active compounds read low 1.03 | S. cerevisiae deletion strains, locus YLL026W, active compounds read low 1.03 | S. cerevisiae deletion strains, locus YLL041C, strain sdh2, active compounds read low 1.01 | S. cerevisiae deletion strains, locus YLR027C, strain aat2, active compounds read low 1.03 | S. cerevisiae deletion strains, locus YLR039C, strain RIC1, active compounds read low 0.962 | S. cerevisiae deletion strains, locus YLR058C, strain SHM2, active compounds read low 0.989 | S. cerevisiae deletion strains, locus YLR102C, strain apc9, active compounds read low 0.989 | S. cerevisiae deletion strains, locus YLR113W, strain HOG1, active compounds read low 1.07 | S. cerevisiae deletion strains, locus YLR221C, strain rsa3, active compounds read low 1 | S. cerevisiae deletion strains, locus YLR258W, strain gsy2, active compounds read low 1.02 | S. cerevisiae deletion strains, locus YLR262C, strain YPT6 (second series), active compounds read low 1.01 | S. cerevisiae deletion strains, locus YLR262C, strain YPT6, active compounds read low 0.936 | S. cerevisiae deletion strains, locus YLR268W, strain sec22, active compounds read low 0.991 | S. cerevisiae deletion strains, locus YLR320W, strain mms22, active compounds read low 0.992 | S. cerevisiae deletion strains, locus YLR330W, strain CHS5, active compounds read low 0.991 | S. cerevisiae deletion strains, locus YLR342W, strain FKS1 (second series), active compounds read low 0.983 | S. cerevisiae deletion strains, locus YLR342W, strain FKS1, active compounds read low 1.02 | S. cerevisiae deletion strains, locus YLR357W, strain rsc2, active compounds read low 0.995 | S. cerevisiae deletion strains, locus YLR370C, strain arc18, active compounds read low 1.02 | S. cerevisiae deletion strains, locus YLR371W, strain rom2, active compounds read low 0.997 | S. cerevisiae deletion strains, locus YLR384C, strain iki3, active compounds read low 1.03 | S. cerevisiae deletion strains, locus YLR418C, strain cdc73, active compounds read low 0.947 | S. cerevisiae deletion strains, locus YML016C, strain PPZ1, active compounds read low 0.989 | S. cerevisiae deletion strains, locus YML032C, strain rad52, active compounds read low 0.964 | S. cerevisiae deletion strains, locus YML120C, strain ndi1, active compounds read low 1.03 | S. cerevisiae deletion strains, locus YML124C, strain tub3, active compounds read low 0.99 | S. cerevisiae deletion strains, locus YMR058W, strain fet3, active compounds read low 1.01 | S. cerevisiae deletion strains, locus YMR078C, strain ctf18, active compounds read low 0.98 | S. cerevisiae deletion strains, locus YMR125W, strain sto1, active compounds read low 1.08 | S. cerevisiae deletion strains, locus YMR129W, active compounds read low 1.01 | S. cerevisiae deletion strains, locus YMR205C, strain PFK2, active compounds read low 1.03 | S. cerevisiae deletion strains, locus YMR223W, strain ubp8, active compounds read low 0.937 | S. cerevisiae deletion strains, locus YMR231W, strain pep5, active compounds read low 0.998 | S. cerevisiae deletion strains, locus YMR307W, strain GAS1, active compounds read low 0.89 | S. cerevisiae deletion strains, locus YNL067W, strain RPL9B, active compounds read low 1.02 | S. cerevisiae deletion strains, locus YNL071W, strain lat1, active compounds read low 1.02 | S. cerevisiae deletion strains, locus YNL153C, strain GIM3, active compounds read low 1.03 | S. cerevisiae deletion strains, locus YNL183C, strain NPR1, active compounds read low 0.992 | S. cerevisiae deletion strains, locus YNL209W, strain ssb2, active compounds read low 1.01 | S. cerevisiae deletion strains, locus YNL233W, strain BNI4, active compounds read low 1.01 | S. cerevisiae deletion strains, locus YNL248C, strain rpa49, active compounds read low 0.98 | S. cerevisiae deletion strains, locus YNL250W, strain rad50, active compounds read low 0.941 | S. cerevisiae deletion strains, locus YNL271C, strain bni1, active compounds read low 0.977 | S. cerevisiae deletion strains, locus YNL298W, strain CLA4, active compounds read low 0.972 | S. cerevisiae deletion strains, locus YNL307C, strain MCK1, active compounds read low 0.976 | S. cerevisiae deletion strains, locus YNL322C, strain KRE1 (second series), active compounds read low 1.03 | S. cerevisiae deletion strains, locus YNR049C, strain mso1, active compounds read low 1.02 | S. cerevisiae deletion strains, locus YNR052C, strain pop2, active compounds read low 0.978 | S. cerevisiae deletion strains, locus YOL006C, strain TOP1, active compounds read low 1.06 | S. cerevisiae deletion strains, locus YOL012C, strain htz1 0.629 | S. cerevisiae deletion strains, locus YOL147C, strain pex11, active compounds read low 0.984 | S. cerevisiae deletion strains, locus YOR001W, strain rrp6, active compounds read low 1.02 | S. cerevisiae deletion strains, locus YOR061W, strain CKA2, active compounds read low 0.994 | S. cerevisiae deletion strains, locus YOR069W, strain VPS5, active compounds read low 0.991 | S. cerevisiae deletion strains, locus YOR070C, strain gyp1, active compounds read low 1.01 | S. cerevisiae deletion strains, locus YOR080W, strain dia2, active compounds read low 1.03 | S. cerevisiae deletion strains, locus YOR083W, strain WHI5, active compounds read low 1.02 | S. cerevisiae deletion strains, locus YOR106W, strain vam3, active compounds read low 1.01 | S. cerevisiae deletion strains, locus YOR136W, strain idh2, active compounds read low 0.991 | S. cerevisiae deletion strains, locus YOR144C, strain elg1, active compounds read low 0.99 | S. cerevisiae deletion strains, locus YOR184W, strain ser1, active compounds read low 0.936 | S. cerevisiae deletion strains, locus YOR231W, strain MKK1, active compounds read low 1.1 | S. cerevisiae deletion strains, locus YOR265W, strain rbl2, active compounds read low 1.03 | S. cerevisiae deletion strains, locus YOR270C, strain vph1, active compounds read low 1 | S. cerevisiae deletion strains, locus YOR290C, strain snf2, active compounds read low 1.01 | S. cerevisiae deletion strains, locus YOR316C, strain cot1, active compounds read low 0.991 | S. cerevisiae deletion strains, locus YPL051W, strain arl3, active compounds read low 1.02 | S. cerevisiae deletion strains, locus YPL078C, strain atp4, active compounds read low 0.989 | S. cerevisiae deletion strains, locus YPL106C, strain sse1, active compounds read low 1.04 | S. cerevisiae deletion strains, locus YPL240C, strain hsp82, active compounds read low 1.04 | S. cerevisiae deletion strains, locus YPL256C, strain CLN2, active compounds read low 1.06 | S. cerevisiae deletion strains, locus YPR119W, strain clb2, active compounds read low 0.987 | S. cerevisiae deletion strains, locus YPR141C, strain kar3, active compounds read low 0.985 | S. cerevisiae deletion strains, locus YPR163C, strain tif3, active compounds read low 0.995 | S. cerevisiae deletion strains, locus YPR167C, strain met16, active compounds read low 0.981 | S. cerevisiae deletion strains, strain wtn01, active compounds read low 0.963 | S. cerevisiae strains, strain wild type, active compounds read low 0.995
